The supplement of paper PMC8728848
The sample as a whole holds a higher share of the strongest signals than the screen did.

Legend:
Assay in all cases: glycan array binding signal (z-score within array); higher = stronger binding
Conditions in all cases: glycan notation: IUPAC condensed, linker removed
[1] = biological target: Fuc(a1-2)Gal(b1-3)GalNAc(b1-3)Gal
Procedure, shortened: (§1)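 From the Consortium for Functional Glycomics database, 3228 arrays were curated, keeping only those whose protein sequence was available. Binding is given as a within-array Z-score averaged across arrays sharing a protein sequence and across linkers. Negative Z-scores can be read as non-binding.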

[2] = biological target: Fuc(a1-2)Gal(b1-3)[Fuc(a1-4)]GlcNAc(b1-3)[Gal(b1-4)GlcNAc(b1-6)]Gal(b1-4)Glc
Procedure, shortened: as §1

Fuc(a1-2)Gal(b1-4)GlcNAc = biological target: Fuc(a1-2)Gal(b1-4)GlcNAc
Procedure, shortened: as §1

[3] = biological target: Fuc(a1-2)Gal(b1-4)GlcNAc(b1-3)GalNAc
Procedure, shortened: as §1

[4] = biological target: Fuc(a1-2)Gal(b1-4)GlcNAc6S
Procedure, shortened: as §1

Fuc(a1-2)Gal6S(b1-4)Glc = biological target: Fuc(a1-2)Gal6S(b1-4)Glc
Procedure, shortened: as §1

Fuc(a1-2)[Gal(a1-3)]Gal = biological target: Fuc(a1-2)[Gal(a1-3)]Gal
Procedure, shortened: as §1

[5] = biological target: Fuc(a1-2)[Gal(a1-3)]Gal(b1-4)GlcNAc
Procedure, shortened: as §1

[6] = biological target: Fuc(a1-2)[Gal(a1-3)]Gal(b1-4)GlcNAc(b1-2)Man(a1-3)[Fuc(a1-2)[Gal(a1-3)]Gal(b1-4)GlcNAc(b1-2)Man(a1-6)]Man(b1-4)GlcNAc(b1-4)GlcNAc
Procedure, shortened: as §1

[7] = biological target: Fuc(a1-2)[GalNAc(a1-3)]Gal(b1-3)GlcNAc(b1-2)Man(a1-3)[Fuc(a1-2)[GalNAc(a1-3)]Gal(b1-3)GlcNAc(b1-2)Man(a1-6)]Man(b1-4)GlcNAc(b1-4)GlcNAc
Procedure, shortened: as §1

[8] = biological target: Fuc(a1-2)[GalNAc(a1-3)]Gal(b1-4)GlcNAc
Procedure, shortened: as §1

[9] = biological target: Fuc(a1-2)[GalNAc(a1-3)]Gal(b1-4)GlcNAc(b1-2)Man(a1-3)[Fuc(a1-2)[GalNAc(a1-3)]Gal(b1-4)GlcNAc(b1-2)Man(a1-6)]Man(b1-4)GlcNAc(b1-4)GlcNAc
Procedure, shortened: as §1

[10] = biological target: Fuc(a1-2)[GalNAc(a1-3)]Gal(b1-4)GlcNAc(b1-3)Gal(b1-4)GlcNAc
Procedure, shortened: as §1

[11] = biological target: Fuc(a1-2)[GalNAc(a1-3)]Gal(b1-4)GlcNAc(b1-3)Gal(b1-4)GlcNAc(b1-3)Gal(b1-4)GlcNAc
Procedure, shortened: as §1

[12] = biological target: Fuc(a1-3)[Gal(b1-4)]GlcNAc
Procedure, shortened: as §1

Fuc(b1-3)GlcNAc = biological target: Fuc(b1-3)GlcNAc
Procedure, shortened: as §1

[13] = biological target: Gal(a1-3)Gal(b1-3)GlcNAc(b1-2)Man(a1-3)[Gal(a1-3)Gal(b1-3)GlcNAc(b1-2)Man(a1-6)]Man(b1-4)GlcNAc(b1-4)GlcNAc
Procedure, shortened: as §1

[14] = biological target: Gal(a1-3)Gal(b1-4)GlcNAc(b1-3)GalNAc
Procedure, shortened: as §1

[15] = biological target: Gal(a1-3)Gal(b1-4)[Fuc(a1-3)]GlcNAc
Procedure, shortened: as §1

Gal(a1-6)Glc = biological target: Gal(a1-6)Glc
Procedure, shortened: as §1

Gal(b1-3)Gal = biological target: Gal(b1-3)Gal
Procedure, shortened: as §1

[16] = biological target: Gal(b1-3)GalNAc(b1-3)Gal(a1-4)Gal(b1-4)Glc
Procedure, shortened: as §1

Gal(b1-3)GlcNAc = biological target: Gal(b1-3)GlcNAc
Procedure, shortened: as §1

[17] = biological target: Gal(b1-4)GlcNAc(a1-6)Gal(b1-4)GlcNAc
Procedure, shortened: as §1

[18] = biological target: GlcNAc(a1-3)Gal(b1-4)GlcNAc
Procedure, shortened: as §1

[19] = biological target: GlcNAc(a1-4)Gal(b1-3)GlcNAc
Procedure, shortened: as §1

[20] = biological target: GlcNAc(b1-4)GlcNAc(b1-4)GlcNAc(b1-4)GlcNAc(b1-4)GlcNAc(b1-4)GlcNAc
Procedure, shortened: as §1

Kdn(a2-3)Gal(b1-4)Glc = biological target: Kdn(a2-3)Gal(b1-4)Glc
Procedure, shortened: as §1

[21] = biological target: Neu5Ac(a2-3)Gal(b1-3)GlcNAc6S
Procedure, shortened: as §1

[22] = biological target: Neu5Ac(a2-3)Gal(b1-3)[Fuc(a1-4)]GlcNAc(b1-3)Gal(b1-3)[Fuc(a1-4)]GlcNAc
Procedure, shortened: as §1

[23] = biological target: Neu5Ac(a2-3)Gal(b1-4)GlcNAc(b1-3)Gal(b1-4)[Fuc(a1-3)]GlcNAc
Procedure, shortened: as §1

[24] = biological target: Neu5Ac(a2-3)Gal(b1-4)[Fuc(a1-3)]GlcNAc
Procedure, shortened: as §1

[25] = biological target: Neu5Ac(a2-3)Gal(b1-4)[Fuc(a1-3)]GlcNAc6S
Procedure, shortened: as §1

[26] = biological target: Neu5Ac(a2-3)[GalNAc(b1-4)]Gal(b1-4)Glc
Procedure, shortened: as §1

[27] = biological target: Neu5Ac(a2-6)GlcNAc(b1-4)GlcNAc(b1-4)GlcNAc
Procedure, shortened: as §1

[28] = biological target: Neu5Ac(a2-8)Neu5Ac(a2-8)Neu5Ac(a2-8)Neu5Ac(a2-3)[GalNAc(b1-4)]Gal(b1-4)Glc
Procedure, shortened: as §1

[29] = biological target: Neu5Gc(a2-3)Gal(b1-4)[Fuc(a1-3)]GlcNAc
Procedure, shortened: as §1

B1: GH98CBM51-1 (Streptococcus pneumoniae) (protein)
chain: MTYLSDMDWSSATHGDIDKTKTVQKDAPFTTGNKGEHTKISLLTSDDKVKYFDKGIGTVADSPSVISYDISGQGFEKFETYIGIDQSANSSRSDHAVVDRIEIEIDGKVVYSSSVTNPEGFRYNTQAQFISVTIPQNAKKISLKSFAGEHTWGDEVVFADAKLIKTVST
In the case of B1, the “glycan array binding signal (z-score)” value [1] is reported as -0.187, the “glycan array binding signal (z-score)” value [2] is reported as -0.19 and the “glycan array binding signal (z-score)” value (Fuc(a1-2)Gal(b1-4)GlcNAc) is reported as -0.191. For the same binder, the “glycan array binding signal (z-score)” value [3] was -0.194, the “glycan array binding signal (z-score)” value [4] was -0.194 and the “glycan array binding signal (z-score)” value (Fuc(a1-2)Gal6S(b1-4)Glc) was -0.185. For the same binder, the “glycan array binding signal (z-score)” value (Fuc(a1-2)[Gal(a1-3)]Gal) was 5.96, the “glycan array binding signal (z-score)” value [5] was 5.12 and the “glycan array binding signal (z-score)” value [6] was 8.05. The “glycan array binding signal (z-score)” value [7] was -0.122, the “glycan array binding signal (z-score)” value [8] was 5.07 and the “glycan array binding signal (z-score)” value [9] was 5.04. For the same binder, the “glycan array binding signal (z-score)” value [10] was 5.55, the “glycan array binding signal (z-score)” value [11] was 4.91 and the “glycan array binding signal (z-score)” value [12] was -0.192. For the same binder, the “glycan array binding signal (z-score)” value (Fuc(b1-3)GlcNAc) was -0.193, the “glycan array binding signal (z-score)” value [13] was -0.171 and the “glycan array binding signal (z-score)” value [14] was -0.191. For the same binder, the “glycan array binding signal (z-score)” value [15] was -0.186, the “glycan array binding signal (z-score)” value (Gal(a1-6)Glc) was -0.186 and the “glycan array binding signal (z-score)” value (Gal(b1-3)Gal) was -0.181. For the same binder, the “glycan array binding signal (z-score)” value [16] was -0.191, the “glycan array binding signal (z-score)” value (Gal(b1-3)GlcNAc) was -0.188 and the “glycan array binding signal (z-score)” value [17] was -0.186. For the same binder, the “glycan array binding signal (z-score)” value [18] was -0.193, the “glycan array binding signal (z-score)” value [19] was -0.189 and the “glycan array binding signal (z-score)” value [20] was -0.195. For the same binder, the “glycan array binding signal (z-score)” value (Kdn(a2-3)Gal(b1-4)Glc) was -0.191, the “glycan array binding signal (z-score)” value [21] was -0.196 and the “glycan array binding signal (z-score)” value [22] was -0.184. For the same binder, the “glycan array binding signal (z-score)” value [23] was -0.191, the “glycan array binding signal (z-score)” value [24] was -0.191 and the “glycan array binding signal (z-score)” value [25] was -0.182. The “glycan array binding signal (z-score)” value [26] was -0.196, the “glycan array binding signal (z-score)” value [27] was -0.193 and the “glycan array binding signal (z-score)” value [28] was -0.184. The “glycan array binding signal (z-score)” value [29] was -0.182.
